Bioassay records: PubChem, National Center for Advancing Translational Sciences (NCATS)
Caspase-1 inhib = allosteric or competitive inhibitors of human caspase-1; P29466; Caspase-1 enzyme, Ac-WEHD-AFC fluorogenic rate; Potency, µM (titrated, usually from 57.5 µM), inactives show at the highest dose activity change, negative = inhibition, actives largely listed as inhibitors; actives 0.03% (n = 75,000); AID 900;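 also: plate controls were vehicle for no effect and no substrate for full effect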
Casp7 inh = allosteric or competitive inhibitors of human caspase-7 | P55210 | recombinant caspase-7, Ac-DEVD-AFC fluorescence rate | Potency, µM (top dose mostly 57.5 µM), for the others: at the highest dose activity change, negative = inhibition, hits mostly inhibitors | actives 0.02% (n = 75,000); active = well fitted inhibition curve with a large enough effect in the main read-out, with a control signal flat, not every such curve was filed as active; inconclusive = small, poorly fitted or top-dose-only effect, or a change in a side signal; also: % of control where 0% means no effect
USP2a inhib = inhibitors of human ubiquitin-specific protease USP2a; AID 927; actives 0.1% (n = 60,000); Potency, µM (highest dose often 38.3 µM), without a hit: top-dose activity change, negative = inhibition, most hits filed as inhibitors; O75604; USP2a enzymatic assay, qHTS inhibition; also: nearly all actives have a fitted effect of over 60% in size
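USP2 core (20nM final) preincubated 30 min RT with compound, then Ub-PLA2 20nM and NBD C6-HPC 20uM final added; buffer 20mM Tris-HCl pH 8.0, 2mM CaCl2. Fluorescence Ex 460/Em 535 read at 0 and 2.5 h; normalized to NEM.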
GBA mod = modulators of human glucocerebrosidase; P04062; Potency, µM; actives 1.1% (n = 48,000); purified enzyme, resorufin glucoside fluorescence (screen aimed at inhibitors), 20 min; AID 360; in the data active = potency below about 15 µM; inconclusive = mostly about 16 µM to 33 µM;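 also: the screen sought inhibitors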
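Normal human glucocerebrosidase (0.2 nM final) was assayed with resorufin β-D-glucopyranoside (30 uM final) in 50mM citric acid/KH2PO4, 10mM sodium taurocholate, 0.01% tween-20, pH 5.9. Compounds were titrated; fluorescence (Ex 548, Em 600) read after 20 min at RT.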
Numbers without * were called inactive; i = inactive; ? = inconclusive; nt = no result shown; [ ] = another dose, or the depositor's remark. This excerpt belongs to a sample that is enriched for hits. Unless noted, calls follow the shape of the dose curve; as a rule, active = well fitted curve in the direction sought with a large enough effect; inconclusive = small, poorly fitted or top-dose-only effect, or another doubt; inactive = no such curve, though single readings can be large; an effect the other way counts as inactive or inconclusive. Potency is read from the fitted curve at half-maximal effect.

SMILES | Caspase-1 inhib | Casp7 inh | USP2a inhib | GBA mod
CC(NC(=O)c1cc(-c2ccc(O)cc2)on1)c1ccccc1 (stereo not given) | -1.1% | -1.8% | nt | nt
Oc1ccccc1C(Sc1nc2ccccc2s1)Sc1nc2ccccc2s1 | -1.6%[11.5 µM] | 0.4%[11.5 µM] | nt | nt
Nc1nc(N2CCN(C/C=C/c3ccccc3)CC2)nc2ccccc12 | -2.4% | 0.0% | 29.3% | 8.42*
N#Cc1cccc(-n2nnnc2-c2ccc3c(c2)OCO3)c1 | -2.7% | 2.1% | nt | >76.9
Cc1noc(C)c1S(=O)(=O)Nc1ccc(C(=O)NC2CCCCC2)cc1 | -1.3% | 0.6% | -4.0% | 4.09*
O=C(Nc1ccc(-c2noc(CCc3ccccc3)n2)cc1)c1cccnc1 | -0.6% | -5.9% | 61.0% | 14.1*
CCCS(=O)(=O)NCCc1csc(-c2cccnc2)n1 | -2.5% | -2.1% | nt | nt
N#Cc1c(NC(=O)CSc2nnc(-c3ccccc3O)n2-c2ccccc2)sc2c1CCCC2 | 0.1% | -1.5% | 39.6% | 10*
C[C@H]1CN(S(=O)(=O)c2cccc3cnccc23)CCN1 | 2.0% | 0.3% | -0.6% | nt
Cc1cc(C2N=C(N)Nc3nc4ccccc4n32)c(C)n1-c1ccccc1Cl (stereo not given) | 0.6% | 0.0% | 28.4% | 12.7*
CCN1C(=O)[C@@H]2[C@H]3C(=CC[C@@H]2C1=O)C1(OCCCO1)[C@H]1O[C@@H]1[C@H]3O | -1.8%[11.5 µM] | -3.0%[11.5 µM] | nt | nt
Cc1nc(NC2CCCCC2)c2nc(-c3ccccc3)n(CCN3CCCC3)c2n1 | 1.4% | 1.3% | nt | nt
O=C(NCCN1CCOCC1)c1ccc(-n2c(=O)c(=O)[nH]c3ccccc32)cc1 | -5.5% | -0.6% | nt | nt
CCCC(C(=O)NCc1ccco1)N(C(=O)CNS(=O)(=O)c1ccccc1)c1ccccc1OC (stereo not given) | -0.7% | 2.0% | 0.4% | 15.2*
Cc1cc(C)n(-c2ccc(C(=O)Nc3sccc3C(N)=O)cc2)n1 | -3.5% | -19.7% | -7.0% | 14.9*
CCc1nnc(NC(=O)C2CCN(S(=O)(=O)Cc3ccccc3)CC2)s1 | -3.0% | -0.5% | 10.9% | 4.26*
CCc1ccc(NC(=O)C2CC(=O)N=C(N)S2)cc1 (stereo not given) | 0.5% | -0.5% | 4.0% | ?
COc1ccccc1OCc1ccc(C(=O)NC(C)(C)C)o1 | -1.5% | 0.7% | -0.1% | >76.9
Cc1ccc(S(=O)(=O)N2CCCCC2)cc1C(=O)c1nccn1C | 0.5% | 8.6% | -2.2% | 10.1*
Cn1c(=O)n(Cc2ccccc2F)c(=O)c2c1nc1n2CCCN1CCc1ccccc1 | -3.3% | -1.8% | 7.9% | 13.5*
Cc1onc(-c2ccccc2Cl)c1C(=O)Nc1cccc(-c2cn3cccnc3n2)c1 | -1.4% | -2.1% | 30.4% | 11.4*
COc1nc(-c2ccccc2)ccc1-c1noc(-c2ccc(F)cc2)n1 | -1.3% | 0.5% | 8.8% | >76.9
NC[C@@H]1O[C@@H](O[C@H]2[C@@H](O)[C@H](O[C@@H]3[C@H](O)[C@H](N)C[C@H](N)[C@H]3O[C@@H]3O[C@@H](CO)[C@H](O)[C@H](O)[C@@H]3N)O[C@H]2CO)[C@H](N)[C@H](O)[C@@H]1O | -2.7% | 1.7% | 3.1% | nt
O=C(O)c1ccc(Cl)c(S(=O)(=O)Nc2ccccc2)c1 | 1.6% | -2.1% | nt | nt
N#C[C@@H]1[C@@H]2C(=O)N(c3ccc4c(c3)OCCO4)C(=O)[C@@H]2C2c3ccccc3C=CN21 (stereo not given in full) | 31.6µM* | ? | 25.4% | >76.9
SMILES | Caspase-1 inhib | Casp7 inh | USP2a inhib | GBA mod
Cc1ccc(C(=O)O[C@@H](C(=O)O)[C@@H](OC(=O)c2ccc(C)cc2)C(=O)O)cc1 (tested in a mixture with another compound) | 1.5% | -1.7% | -1.4% | nt
COc1ccc(N2CCCn3c2nc2c3c(=O)n(CCc3ccccc3)c(=O)n2C)cc1 | 0.0% | 4.2% | 9.2% | 12*
CNC(=O)[C@@H]1O[C@@H](n2cnc3c(NCc4cccc(I)c4)ncnc32)[C@H](O)[C@@H]1O | -0.3% | 1.4% | 17.4% | nt
O=C(NC1CCCCCCC1)C1CCN(S(=O)(=O)N2CCC3(CC2)OCCO3)CC1 | 4.2% | 1.0% | 12.8% | 10.7*
COc1cccc2cc(C(=O)C3=C(O)C(=O)N(CCCN4CCOCC4)C3c3ccncc3)oc12 (stereo not given) | -1.8% | 1.8% | -4.2% | >76.9
CCN1CCN(c2ccc(NC(=O)c3cccnc3)cc2Cl)CC1 | -0.4% | 1.3% | 3.8% | 6.35*
Cc1ccc(NC(=O)NC2=N/C(=C(/C#N)C(=O)N3CCCC3)c3ccccc32)cc1 | -2.5% | -2.1% | -12.1% | 9*
CCc1ccc(C2=Nn3c(nnc3-c3cccs3)SC2)cc1 | -3.9% | -9.2% | ? | 8.15*
Cc1cc(N)c2ccccc2[n+]1CCCCCCCCCCCCCC[n+]1c(C)cc(N)c2ccccc21 | 5.9% | -3.2% | 15.8µM* | nt
COc1ccc(OC)c(C2OCCC=CC2C)c1 (stereo not given) | -2.3%[11.5 µM] | -3.5%[11.5 µM] | nt | nt
CCCCC[C@H](CC(=O)NO)C(=O)N[C@@H](C(=O)N1CCC[C@H]1CO)C(C)C | 6.4% | 1.8% | 4.0% | nt
CC(C)c1ccc(NC(=O)C2CC(=O)N=C(N)S2)cc1 (stereo not given) | -1.4% | 0.0% | 3.8% | 3.77*
COc1ccc2cc(C(=O)NCc3ccco3)c(=Nc3ccc(C(=O)O)cc3)oc2c1 | 1.1% | -0.8% | -15.0% | >76.9
Cc1ccc(N(C(=O)Cn2nnc(-c3ccc(C)o3)n2)C(C(=O)NC2CCCC2)c2ccco2)cc1 (stereo not given) | -3.4% | 0.6% | nt | >76.9
O=S(=O)(NCCNC/C=C\c1ccc(Br)cc1)c1cccc2cnccc12 | -0.4% | 0.6% | 21.4% | nt
CCOc1ccc(C2C=C(c3ccccc3)Nc3nnnn32)cc1 (stereo not given) | nt | ? | 2.8% | 3.74*
O=C1OC(Nc2nc3ccccc3s2)c2ccccc21 (stereo not given) | -2.3% | 0.1% | -0.7% | 15.1*
CCN(CC)COC(=S)S | -1.6%[11.5 µM] | 0.4%[11.5 µM] | nt | nt
Cc1cc(C(=O)CSc2nnc(Cc3ccccc3)o2)c(C)n1Cc1ccc2c(c1)OCO2 | -0.8% | -15.4% | 24.4% | 3.97*
COc1ccc(N(CC(=O)Nc2ccc3c(c2)OCCO3)S(=O)(=O)c2c(C)noc2C)cc1 | -0.9% | -6.1% | 37.0% | 11.9*
CCOC(=O)c1cnc(-n2cc(C)cn2)nc1Nc1ccccc1OC | -0.8% | -0.4% | 32.5% | 12.3*
CCOc1ccccc1C(=O)Nc1cc(Cl)ccc1O | -4.2% | -4.9% | 12.6µM* | nt
COc1ccc(N=c2oc3c(OC)cccc3cc2C(=O)NCc2ccco2)c(OC)c1 | -1.5% | -1.2% | 98.3% | 2.1*
Cn1c(=O)n(CCc2ccccc2)c(=O)c2c1nc1n2CCCN1Cc1ccccc1 | -2.0% | -1.5% | 12.1% | i
[N-]=[N+]=N[C@@H]1[C@H](O)[C@H](CO)O[C@@H]1n1cnc2c(N)ncnc21 | -1.9%[11.5 µM] | 3.1%[11.5 µM] | nt | nt
SMILES | Caspase-1 inhib | Casp7 inh | USP2a inhib | GBA mod
CCSc1nnc(NC(=O)c2cc(C)oc2C)s1 | -1.0% | 0.9% | 6.9% | 10.9*
S=C(S)NCCN1CCNCC1 | 3.5%[11.5 µM] | -1.7%[11.5 µM] | nt | nt
COC(=O)c1cc2c(cc1Cl)SC(=NCCCN1CCOCC1)NS2(=O)=O | -0.7% | 5.5% | 3.3% | 8.27*
CS(=O)(=O)NC1CCN(Cc2ccccc2)CC1 | 4.6% | 0.3% | 7.9% | >76.9
Cc1[nH]n2c(=O)c3c(nc2c1-c1ccc(Cl)cc1)CCC3 | -0.3% | -0.9% | 65.3% | 11.7*
Cc1ccccc1-c1ccc2ncnc(NCc3cccs3)c2c1 | ? | 15.8µM* | -21.3% | nt
COC(=O)c1sc2nc(-c3ccco3)ccc2c1N | 2.7% | 0.5% | -2.5% | >76.9
